Screens (PubChem)
KCNQ2 enhance = enhances the rat KCNQ2 potassium channel; CHO-K1 KCNQ2, FluxOR thallium flux fluorescence; active compounds read high; B-score at 10 µM; 310,000 tested, 0.54% active; AID 2239;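 active means fluorescence ratio B-score at least 3 SD of library B-scores, with initial fluorescence B-score within 3 of them, cut at about 5.3 in these data; same plate scores as AID 2156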;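 further: B-score of peak minus minimum over baseline fluorescence ratio after K+ and Tl+ stimulus; positive B-score means potentiation of KCNQ2 with more thallium influx and brighter signal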
KCNQ2 inh = KCNQ2 (rat) channel inhibition. O88943. AID 2156. 310,000 tested, 1.1% active. B-score at 10 µM. CHO-K1 KCNQ2, FluxOR thallium flux, 20 min; active compounds read low;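 active means fluorescence ratio B-score at most minus 3 library SDs, with starting brightness B-score within 2 library SDs, cut at about -5.5 in these data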
Kir21 conf inh = confirmation of mouse Kir2.1 potassium channel inhibitors | Tl flux remaining, % of negative control (active compounds read low), % at 10 µM | AID 2032 | shares compounds with KCNQ2 enhance | Kir2.1-expressing cells, FluxOR thallium flux fluorescence; active compounds read low | 2,300 tested, 41% active;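 active means Primary-screen hit whose thallium flux fell at least 3 control SD below untreated wells in both duplicates, with normal baseline fluorescence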
HEK293 Tl flux = parental HEK293 activity in Kir2.1 inhibitor counter-screen; shares compounds with KCNQ2 enhance; parental HEK293 cells, FluxOR thallium flux fluorescence; 0% = unstimulated blank wells; FluxOR signal as % of negative control (100 = no effect), % at 10 µM; 2,300 tested, 19% active; AID 2105;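 active means dye signal at least 3 control SD above or below untreated wells in both duplicates, raw fluorescence within 3, either direction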;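 further: percent is based on the flux ratio of peak minus minimum fluorescence over baseline F0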
CHO-K1 ctr = parental CHO-K1 activity in KCNQ2 potentiator counter-screen; parental CHO-K1 cells, FluxOR thallium flux fluorescence; zero = vehicle mean+3SD, 100% = vehicle-minus-blank window; activity increase over 3SD of controls, % at 10 µM; 1,200 tested, 43% active; shares compounds with KCNQ2 enhance;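 active means signal rise of at least 3 SD above the untreated control mean, in both duplicate wells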;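 further: counter screen of KCNQ2 potentiator hits so any rise reflects channel-independent effects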
KCNQ1 pot spec = tests whether KCNQ2 potentiators also act on human KCNQ1. CHO KCNQ1 stable, FluxOR thallium flux fluorescence; beyond 3SD, as % of vehicle-control signal. activation over 3SD threshold, % at 10 µM. shares compounds with KCNQ2 enhance. 1,200 tested, 28% active;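 active means fluorescence ratio rise of at least 3 SD of vehicle wells above their mean, in both replicate wells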
KCNQ2 pot conf = confirmation of rat KCNQ2 potassium channel potentiators; shares compounds with KCNQ2 enhance; CHO-KCNQ2 cells, FluxOR thallium flux fluorescence; potentiation, less the hit threshold, % at 10 µM; 1,200 tested, 68% active;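 active means fluorescence ratio rising 3 SD or more over the vehicle control mean in both replicates, plus primary screen hit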;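 further: peak minus minimum thallium fluorescence divided by baseline after K/Tl stimulus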
Kir21 spec = tests whether KCNQ2 potentiators also affect mouse Kir2.1; HEK293 Kir2.1, FluxOR thallium flux fluorescence; activity over 3SD threshold, % at 10 µM; 1,200 tested, 2% active; shares compounds with KCNQ2 enhance;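 active means fluorescence ratio rise of at least 3 SD above the vehicle-control mean, seen in both replicates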
KCNQ2 W236L MoA = KCNQ2 potentiators acting on retigabine-insensitive rat KCNQ2 W236L mutant; CHO KCNQ2-W236L, automated patch clamp current; shares compounds with KCNQ2 enhance; 940 tested, 10% active; current increase over 3SD of negative controls (%), active compounds read high, % at 25 µM;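 active means current increase at least 3 SD of the untreated controls above them in both duplicate recordings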
Target sequence (O88943 whole entry W236L, looked up): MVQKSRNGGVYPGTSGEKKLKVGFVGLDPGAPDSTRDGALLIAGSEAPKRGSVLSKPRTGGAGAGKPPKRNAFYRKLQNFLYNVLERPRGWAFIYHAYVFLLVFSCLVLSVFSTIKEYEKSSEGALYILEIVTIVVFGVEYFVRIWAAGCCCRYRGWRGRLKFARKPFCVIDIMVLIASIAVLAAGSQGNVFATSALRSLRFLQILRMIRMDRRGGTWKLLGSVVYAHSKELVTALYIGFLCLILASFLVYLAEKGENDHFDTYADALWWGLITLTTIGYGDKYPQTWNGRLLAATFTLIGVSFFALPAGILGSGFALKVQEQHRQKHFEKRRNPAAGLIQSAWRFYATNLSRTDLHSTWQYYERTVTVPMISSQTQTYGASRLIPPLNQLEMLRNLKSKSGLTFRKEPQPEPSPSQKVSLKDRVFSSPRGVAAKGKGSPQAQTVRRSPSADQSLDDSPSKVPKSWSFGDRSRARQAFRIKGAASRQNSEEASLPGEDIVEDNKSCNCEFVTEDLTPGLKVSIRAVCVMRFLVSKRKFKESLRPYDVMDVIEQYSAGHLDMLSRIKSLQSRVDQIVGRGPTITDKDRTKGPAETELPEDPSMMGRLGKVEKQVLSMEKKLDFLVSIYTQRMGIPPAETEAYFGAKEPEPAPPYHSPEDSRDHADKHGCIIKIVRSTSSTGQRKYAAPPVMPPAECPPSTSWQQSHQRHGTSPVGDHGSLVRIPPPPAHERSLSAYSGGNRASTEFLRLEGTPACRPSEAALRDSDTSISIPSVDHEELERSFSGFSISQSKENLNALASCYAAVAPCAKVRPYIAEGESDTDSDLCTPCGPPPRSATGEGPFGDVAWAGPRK
Hits are given with their value; n = inactive; x = no result shown; ! = not active in a repeat. Only some compounds are listed: those with a hit (about 1.6% of all), similar ones and a draw of the others.

SMILES | KCNQ2 enhance | KCNQ2 inh | Kir21 conf inh | HEK293 Tl flux | CHO-K1 ctr | KCNQ1 pot spec | KCNQ2 pot conf | Kir21 spec | others
CN(Cc1ccc(F)cc1)C(=O)c1sccc1-c1ccccc1 | x | n | 64.5% | n | x | x | x | x
Cc1ccc(C)c(NS(=O)(=O)c2c(C)ccc3nsnc23)c1 | x | n | x | x | x | x | x | x
Cc1ccc(S(=O)(=O)N2CCCCC2)c2nsnc12 | n | n | x | x | x | x | x | x
Cc1nn(-c2ccc(Cl)cc2)c2sc(C(=O)c3c(N)n(C)c(=O)n(C)c3=O)cc12 | n | n | n | n | x | x | x | x
COc1cccc(NC(=O)NCCCCc2ccccc2)c1 | n | n | x | x | x | x | x | x
Cc1cc(C)c(S(=O)(=O)Nc2ccnc(-c3cccnc3)n2)c(C)c1 | n | n | x | x | x | x | x | x
C(=N\n1cnnc1)/c1ccccn1 | x | n | x | x | x | x | x | x
CCOC(=O)c1ccc(NC(=O)CCc2ccc(CC)o2)cc1 | x | n | x | x | x | x | x | x
COc1cccc(/C(C)=N/NS(=O)(=O)c2ccc(Cl)cc2)c1 | n | n | x | x | x | x | x | x
CC(C)c1csc(CN2CCCC(CNC(=O)c3cccc4ccccc34)C2)n1 (configuration not stated) | x | n | x | x | x | x | x | x
CCNc1nc(NCC)nc(NS(=O)(=O)c2ccc(N)cc2)n1 | n | n | x | x | x | x | x | x
CC1CCCCC1NC(=O)CCCn1c(=S)[nH]c2ccccc2c1=O (configuration not stated) | n | n | x | x | x | x | x | x
NC(=O)CSc1nc2c(c(=O)n1-c1ccccc1)C1(CCCCC1)Cc1ccccc1-2 | n | n | x | x | x | x | x | x
Cn1c(=S)[nH]c2sc3c(c2c1=O)CCC(C(C)(C)C)C3 (configuration not stated) | 18 | n | n | 467% | n | n | 85 | 1.4 | KCNQ2 W236L MoA=n
COc1ccc(Nc2c3c(nc4ccccc24)CCCC3)cc1OC | n | n | x | x | x | x | x | x
O=C(NC(=S)Nc1ccccc1N1CCOCC1)c1sc2ccccc2c1Cl | n | n | x | x | x | x | x | x
Cc1nn(-c2ccccc2)c(N)c1-c1ccccc1 | x | n | x | x | x | x | x | x
CCOC(=O)N1CCN(c2nc(-c3ccccc3)c3ccccc3n2)CC1 | x | n | x | x | x | x | x | x
Cn1ncc2c(O/N=C(\N)c3ccc(C(F)(F)F)cc3)ncnc21 | 5.95 | n | n | n | 20.4 | 5.7 | n | n
COc1cc(OC)cc(C(=O)NNC(=O)C(=O)Nc2cc(OC)c(Cl)cc2OC)c1 | 9.3 | n | n | 182% | n | n | n | n | KCNQ2 W236L MoA=n
C=CCc1ccc(OCC(O)CN2CCc3ccccc3C2)c(OC)c1 (configuration not stated) | x | n | 30.5% | n | x | x | x | x
Nc1nc(Nc2ccc(Cl)cc2)nc2ccccc12 | x | n | n | 174% | x | x | x | x
Cc1ccc(/C=C/C(=O)OCc2nc(N)nc(Nc3ccccc3C)n2)o1 | 6.9 | n | n | n | 144.2 | n | 2.1 | n | KCNQ2 W236L MoA=n
Cc1ccc(NC(=S)NNC(=O)c2nnn(-c3ccccc3)c2C)cc1 | x | n | x | x | x | x | x | x
Cc1cc(NCCOCCO)n2ncc(-c3ccc(Cl)cc3)c2n1 | 6.2 | n | n | n | 2.2 | n | 4.4 | n | KCNQ2 W236L MoA=n
SMILES | KCNQ2 enhance | KCNQ2 inh | Kir21 conf inh | HEK293 Tl flux | CHO-K1 ctr | KCNQ1 pot spec | KCNQ2 pot conf | Kir21 spec | others
CCCn1c2ccccc2c2cnn(CC(=O)N3CCN(C4CCCCC4)CC3)c(=O)c21 | 9 | n | n | n | n | 35 | 20 | n | KCNQ2 W236L MoA=n
CCn1nnc2sc3c(c2c1=O)CCC(C)C3 (configuration not stated) | x | n | x | x | x | x | x | x
O=C(CN1CCCCC1)NNc1nc(-c2ccccc2)c2cc(Cl)ccc2n1 | 11 | n | n | n | n | n | 15 | n | KCNQ2 W236L MoA=n
Cc1onc(-c2ccccc2Cl)c1C(=O)NC(=S)Nc1ccc(C(C)(C)C)cc1 | x | n | x | x | x | x | x | x
O=C(CSc1nnc(-c2ccco2)n1Cc1ccco1)NCc1cccs1 | n | n | x | x | x | x | x | x
CSCCC(NC(=O)c1ccc(Cl)cc1)C(=O)OCC(=O)N1CCCC1=O (configuration not stated) | 8.8 | n | n | n | n | n | 18 | n | KCNQ2 W236L MoA=26%
COc1ccc(NC(=O)Cc2ccccc2)cn1 | x | n | x | x | x | x | x | x
CCc1nnc2c(NCCc3ccc(OC)c(OC)c3)nc3ccccc3n12 | 11 | n | n | n | 9.6 | n | n | n
CCc1ccc(OCCCC(=O)NCc2ccco2)cc1 | n | n | x | x | x | x | x | x
CNC(=S)N(Cc1ccc2c(c1)OCO2)C1CC(=O)N(c2ccccc2)C1=O (configuration not stated) | x | n | x | x | x | x | x | x
COc1ccc(CCC(C)NCc2cccc(Br)c2)cc1 (configuration not stated) | x | n | 24% | n | x | x | x | x
S=c1nc[nH]c2c1sc1nc(N3CCOCC3)c3c(c12)CCCC3 | 12 | n | n | 270.0% | 35.8 | n | 60.2 | n | KCNQ2 W236L MoA=n
CCOc1nc2cnccc2n(CC(=O)Nc2ccc(C)c(C)c2)c1=O | n | n | x | x | x | x | x | x
C/C(=N/OCO/N=C(/C)c1ccc(F)cc1)c1ccc(F)cc1 | x | n | x | x | x | x | x | x
COc1ccccc1C(=O)N(CCN(C)C)c1nc2cc(C)cc(C)c2s1 | x | n | x | x | x | x | x | x
COCCNC(=O)/C(C#N)=C/c1cccs1 | x | n | x | x | x | x | x | x
COc1ccc(Nc2nc(N3CCCCC3)nc3ccccc23)c(OC)c1 | x | n | n | n | x | x | x | x
Cc1cc(C)c(OCC(=O)OC(C)C(=O)NC2CC2)c(C)c1 (configuration not stated) | x | n | x | x | x | x | x | x
c1csc(-c2cc(N3CCCCC3)c3ccccc3n2)c1 | x | n | x | x | x | x | x | x
Cc1cc(=O)oc2cc(OC(=O)c3ccco3)ccc12 | n | n | n | n | x | x | x | x
CCCc1sc(N/N=C/c2ccccn2)nc1-c1ccc(F)cc1 | 5.76 | n | n | n | n | 11.8 | n | n
COc1ccc(-c2c(C(F)(F)F)nn(C)c2NC(C)=O)cc1 | x | n | x | x | x | x | x | x
Cc1nc2ccc([N+](=O)[O-])cc2[nH]1 | n | n | x | x | x | x | x | x
CCCc1nc2oc3c(NCCN(C)C)ncnc3c2c2c1CCCC2 | 5.36 | n | n | n | n | n | 50.7 | n | KCNQ2 W236L MoA=n
CC(CCc1ccccc1)NCc1cccc2ccccc12 (configuration not stated) | x | n | 19% | n | x | x | x | x
CCNc1nc(=S)nc(NCc2ccccc2)[nH]1 | n | n | x | x | x | x | x | x
Cc1cc(C)c(C)c(S(=O)(=O)NC(C)C(=O)O)c1C (configuration not stated) | x | n | x | x | x | x | x | x
